# Source: PubChem
# Only some compounds are listed: those with a hit (about 3.3% of all), similar ones and a draw of the others.
# PriA SSB inh: K. pneumoniae PriA-SSBct interaction inhibition | inhibition, % at 33 µM | 430,000 compounds, 0.6% hits | AlphaScreen SSBct-PriA binding, biotinylated peptide; in the data active = inhibition mostly above about 37%, no sharp cut-off; inactive = mostly below about 20%
# Bead autofluor: flagged as autofluorescent in microsphere protease counterscreen | 360,000 compounds, 3.1% hits | compound autofluorescence counterscreen, microsphere flow cytometry; stronger effect = higher value | fluorescence intensity (test concentration not listed); in the data active = fluorescence intensity above about 16000; inconclusive = no clear call, values can overlap the other calls
# BoNT F protease: BoNT F light chain protease inhibition | Multiplex microsphere protease cleavage assay, flow cytometry | inhibition, % at 10 µM | 360,000 compounds, 0.22% hits; in the data active = inhibition above about 35%, passing the limit was not always enough; inconclusive = no clear call, values can overlap the other calls
# MazEF act: MazEF (E. coli) toxin RNase activation; P0AE70; 350,000 compounds, 0.32% hits; FAM/BHQ RNA-DNA oligo cleavage fluorescence, 5 h; activation, % at 20 µM; in the data active = activation above about 50%
# BoNT-A LC inh2: BoNT A light chain protease inhibition. 360,000 compounds, 0.17% hits. inhibition, % at 10 µM. AID 588499. multiplex microsphere protease substrate cleavage, flow cytometry
# Anthrax LF inh2: anthrax lethal factor protease inhibition. P15917. multiplex microsphere protease cleavage assay, LF. inhibition, % at 10 µM. 360,000 compounds, 0.12% hits. AID 588501
# Hits are given with their value; . = inactive; ? = inconclusive; / = not tested or not shown. Rule as the data show it, unless noted: active = inhibition above about 30%; inconclusive = no clear call, values can overlap the other calls; inactive = below that.
SMILES,PriA SSB inh,Bead autofluor,BoNT F protease,MazEF act,BoNT-A LC inh2,Anthrax LF inh2
Cc1cc(C(=O)N2CCN(S(C)(=O)=O)CC2)sc1-c1ccccc1,.,.,.,.,.,.
CCOC(=O)C1=C(c2ccccc2)NC(=O)NC1c1ccc(OC)c(OC)c1 (centres undefined),.,.,.,.,.,.
Cc1ccc(S(=O)(=O)CC(C)(O)C(=O)Nc2cccc(C(F)(F)F)c2)cc1 (centres undefined),.,.,.,.,.,.
C#CCOC(=O)c1ccccc1C(=O)OCC#C,.,.,.,.,.,.
COC(C)(CNC(=O)C1(c2ccccc2)CCOCC1)c1cccc(Cl)c1 (centres undefined),.,/,/,/,/,/
CCOc1ccccc1C1C(C#N)=C(N)Oc2cc(C)n(C)c(=O)c21 (centres undefined),.,21644,.,.,?,.
O=C(Nc1ccc(N2CCCC2)c(Cl)c1)c1ccc([N+](=O)[O-])o1,44.6,.,.,.,.,.
Cc1sc(NC(=O)c2ccco2)c(CN2CCN(c3ccccc3)CC2)c1C,.,20298,.,.,.,.
CS(=O)(=O)N1CCN(C(=O)c2csc3ccccc23)CC1,.,24374,.,.,.,.
Cc1nnc(NC(=O)CSc2nccn2Cc2ccc3c(c2)OCO3)s1,.,/,/,/,/,/
CSc1nc(NC(C)C)c2cnn(CCN)c2n1,.,/,/,/,/,/
Cc1noc(C)c1CCC(=O)NCc1nc(-c2ccccc2)no1,.,/,/,/,/,/
CCN1CCN(C(=S)NC(=O)c2cccs2)CC1,.,.,.,.,.,.
CCn1c2c(c3cc(Br)ccc31)CCC/C2=N\O,/,29475,.,.,.,.
O=C(c1ccc(Cl)s1)N1CCc2ccccc21,.,20271,.,.,.,.
CS(=O)(=O)N(Cc1ccc(C(=O)NC2CCCC2)cc1)c1ccccc1,.,.,.,.,.,.
Cc1cccc(-n2c(CNC(=O)COc3ccccc3)nnc2SCC(=O)Nc2cc(C(F)(F)F)ccc2Cl)c1,.,/,/,/,/,/
Cc1cc(C)c(C(=O)c2ccc(C(=O)N(C(C)C)C(C)C)cc2)c(C)c1,.,22394,.,.,.,.
CCn1c(C(CNc2ccccc2)CC(=O)O)nc2ccccc21 (centres undefined),.,/,/,/,/,/
CC1(C)CC(=NNC(=O)c2n[nH]c3c2CCC3)CC(C)(C)N1,.,.,37.1,.,.,.
COc1ccc(CCC(=O)N2CCN(C3CCCCC3)CC2)cc1,.,20796,.,.,.,.
CC(/C=N/n1c(-c2cccnc2)n[nH]c1=S)=C\c1ccccc1,/,16837,.,.,.,.
CCOC(=O)c1ccccc1NC(=O)CSc1nccn1Cc1ccc2c(c1)OCO2,43,/,/,/,/,/
CCOCC(=O)Nc1ccc2c(c1)OCC(C)(C)C(=O)N2CC,.,/,/,/,/,/
COCCCn1c(SCC(=O)N2CCCCC2C)nnc1-c1ccco1 (centres undefined),.,16205,.,.,.,.
SMILES,PriA SSB inh,Bead autofluor,BoNT F protease,MazEF act,BoNT-A LC inh2,Anthrax LF inh2
COc1cc2cc(C(c3nnnn3Cc3ccc(F)cc3)N3CCCCCC3)c(=O)[nH]c2cc1OC (centres undefined),.,18413,.,.,?,.
Cc1c(CCC(=O)O)c(=O)n2c([nH]c3ccccc32)c1C#N,.,20757,.,.,.,.
O=C(c1csc2c1CCCC2)N1CCN(c2cccc(C(F)(F)F)c2)CC1,.,.,.,.,.,.
Cc1ccc(SCc2nc3ccccc3n2CC(=O)Nc2c(C)cccc2C)cc1,.,22196,.,.,.,.
Nc1n[nH]c2c1CCCC2,.,/,/,/,/,/
COc1ccc(-c2cn3ccccc3n2)cc1OC,.,20804,.,.,.,.
Cc1cc(/C=C2\C(=O)NC(=O)N(Cc3ccco3)C2=O)c(C)n1-c1ccc(C(=O)O)cc1,.,.,.,.,.,.
O=C(NCC1CCCO1)C1CC(c2ccccc2Cl)=NO1 (centres undefined),.,21967,.,.,.,.
O=C(/C=C/c1ccco1)NC(=S)NNC(=O)c1cnccn1,65.6,/,/,/,/,/
Cc1sc(NC(=O)c2ccco2)c(C(c2ccncc2)N2CCOCC2)c1C (centres undefined),.,18732,.,.,.,.
c1ccc(-n2ncc3c(NCCN4CCCCC4)ncnc32)cc1,.,.,.,.,.,.
O=C(c1ccc(Br)o1)N1CCSC(c2ccccc2F)CC1 (centres undefined),.,/,/,/,/,/
